# From PubChem BioAssay AID1508602 (The Scripps Research Institute Molecular Screening Center, 2020)
# “And” between values parts separate entries of the source, which are not always exact repeats. Equal entries are not always repeated. The whole screen tested about 650,000 compounds, of which about 6,800 (1%) were called active. No stated cut-off is given here; in the data, active means activation above about 4.9%; inactive means the rest. The list comes from a sample in which actives are over-represented; it also holds similar structures and randomly drawn compounds. A structure can be active in one record and inactive in another.
# Target: G-protein coupled receptor 151 (Homo sapiens) (UniProt Q8TDV0)
# Sequence (Q8TDV0 whole entry, looked up): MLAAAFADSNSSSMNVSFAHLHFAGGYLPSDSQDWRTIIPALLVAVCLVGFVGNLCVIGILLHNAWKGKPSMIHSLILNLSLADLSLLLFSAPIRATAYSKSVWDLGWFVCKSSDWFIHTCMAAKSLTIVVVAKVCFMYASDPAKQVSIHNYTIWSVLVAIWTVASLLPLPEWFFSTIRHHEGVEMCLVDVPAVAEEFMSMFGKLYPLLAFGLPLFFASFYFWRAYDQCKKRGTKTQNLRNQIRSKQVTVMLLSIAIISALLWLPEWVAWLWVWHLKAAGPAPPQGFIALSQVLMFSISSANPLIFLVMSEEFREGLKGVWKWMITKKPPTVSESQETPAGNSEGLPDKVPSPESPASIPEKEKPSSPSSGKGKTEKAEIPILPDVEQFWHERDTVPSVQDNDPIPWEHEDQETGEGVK
# Assay: activates the human receptor GPR151, primary screen, cell-based, PathHunter beta-arrestin, luminescence (AID 1508602);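 further: 0% = median of compound wells and 100% = cells with positive control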
# Details: PathHunter beta-arrestin GPR151 cells, at 11.2 µM, stronger effect = higher value
row,Compound,activation
1,CCc1ccc(S(=O)(=O)NCc2csc(-c3ccccc3)n2)cc1,-1.08% (inactive)
2,COCCn1c(C)cc(C(=O)CSc2nnc3scc(-c4ccc(C)cc4)n23)c1C,1.12% (inactive)
3,Cc1ccc(S(=O)(=O)N2CC3CC3C2C(=O)Nc2ccc(F)cc2)cc1 (stereo unspecified),0.0458% (inactive)
4,CC(Oc1cccc(Cl)c1)C(=O)O/N=C(\N)c1ccncc1 (stereo unspecified),-0.652% (inactive)
5,C(=N\N1CCN(c2ccccn2)CC1)/C1=C(N2CCOCC2)C(=C/c2ccccc2)/CC1,6.77% (active)
6,CN(C)c1cccc(Nc2cc(C(=O)Nc3ccc(N4CCOCC4)cc3)ccn2)c1,5.03% (active)
7,COCCNC(=S)N1CCN(c2ccccc2OC)CC1,12.1% (active)
8,Cc1ccc(-c2nc(-c3ccccc3Cl)no2)cc1,0.675% (inactive)
9,CCCCNc1nc2c(c(=O)[nH]c(=O)n2C)n1CC(O)COC(C)C (stereo unspecified),0.097% (inactive)
10,C=CCn1cnc2sc(C)c(-c3ccc(Cl)cc3)c2c1=O,1.23% (inactive)
11,CC12CCC(C(=O)Nc3cc(Cl)ccc3Cl)(CC1=O)C2(C)C (stereo unspecified),-0.262% (inactive)
12,CC(C)CNc1nc2c(c(=O)[nH]c(=O)n2C)n1CC(C)O (stereo unspecified),5.96% (active)
13,Cc1nn(-c2ccccc2)c2c1C(c1ccc(-c3ccccc3)cc1)C(C#N)=C(N)O2 (stereo unspecified),-3.52% (inactive)
14,COc1ccc(N2CCN(C(=O)c3ccc(Cn4c(=S)[nH]c5ccc(Br)cc5c4=O)cc3)CC2)cc1,-0.211% (inactive)
15,Cc1ccc(S(=O)(=O)C2(C(=O)Nc3ccc([N+](=O)[O-])cn3)CC2)cc1,0.544% (inactive)
16,CCN1C(=O)S/C(=C/c2cccc(C(F)(F)F)c2)C1=O,1.18% (inactive)
17,O=c1c2c3c(sc2nc(SCc2cccc(Br)c2)n1-c1ccccc1)CCC3,0.0499% (inactive)
18,CCC(C)Nc1nc2c(c(=O)[nH]c(=O)n2C)n1CC(O)COC(C)C (stereo unspecified),5.88% (active)
19,COc1ccc(OC)c(NC(=S)Nc2ccccn2)c1,9.49% (active)
20,CSCCNc1nc2nonc2nc1NC1CC1,0.51% (inactive)
21,COc1ccccc1C1C(C(N)=O)=C(C)Nc2nc(CCCO)nn21 (stereo unspecified),7.86% (active)
22,C[C@@H](c1ccccc1)N1C(=O)[C@H]2[C@H]3[C@H](O)C=CC(=O)[C@@H]3CC[C@H]2C1=O,-1.71% (inactive)
23,CCCCOc1ccc(OC(=O)c2ccc(-c3ccc(CC)cn3)cc2)cc1,0.589% (inactive)

row,Compound,activation
1,CCOC(=O)CSc1nc2sc(C(=O)OCC)c(C)c2c(=O)n1Cc1ccccc1,2.6% (inactive)
2,CC(C)(C)c1ccc(S(=O)(=O)ON2C(=O)c3ccccc3C2=O)cc1,3.8% (inactive)
3,Cc1cccc(C(=O)Nc2ccc(C(=O)Nc3ccc(C(=O)Nc4ccccc4C)cc3)cc2)c1,2.61% (inactive)
4,Cc1cc(OCC(=O)NNC(=O)COc2ccc(Br)cc2Br)cc(C)c1Cl,0.12% (inactive)
5,COCCOC(=O)C1=C(C)Nc2ccccc2S1,1.48% (inactive)
6,CC(=O)COC(=O)CNC(=O)c1ccc(Cl)cc1,-1.71% (inactive)
7,CCOC(=O)/C(C#N)=C\c1c(C)cc(C)c(COC)c1C,4.44% (inactive)
8,CC(C)CNC(=O)c1ccc(F)c(S(=O)(=O)N2CCOCC2)c1,1.07% (inactive)
9,CCOC(=O)c1cc[n+](CC(=O)c2ccc(NC(=O)c3ccccc3)cc2)cc1,-2.71% (inactive)
10,S=C(NCc1ccccc1)NCc1nc2ccccc2[nH]1,1.09% (inactive)
11,NC(=O)c1ccnc(N2CCc3ccccc3C2)c1,0.149% (inactive)
12,COc1ccc(-c2nnc(SCCC#N)o2)cc1,10.1% (active)
13,CN(Cc1ccccc1)C(=O)c1nc2ccc(-c3cn[nH]c3)cc2s1,5.86% (active)
14,COc1ccc(C2/C(=C(\O)c3ccc(F)cc3)C(=O)C(=O)N2CCCN2CCOCC2)cc1 (stereo unspecified),1.83% (inactive)
15,COc1ccc(C(=O)NCCc2ccc(F)cc2)cc1[N+](=O)[O-],0.474% (inactive)
16,CC(C)(C)C1(O)CCN2C[C@H]3c4ccccc4CCc4cccc(c43)[C@@H]2C1 (stereo partly specified),7.83% (active) and 3.25% (inactive)
17,CC(C)C(=O)NNS(=O)(=O)c1ccc([N+](=O)[O-])cc1,6.82% (active)
18,COc1cccc(NC(=O)c2sc3ncn(CC(=O)Nc4ccccc4OC)c(=O)c3c2C)c1,0.463% (inactive)
19,COc1ccc(C(=O)N/N=C/c2ccc(O)c3ncccc23)cc1,-2.28% (inactive)
20,CC1=C(C(=O)Nc2cccc(F)c2)C(c2ccccn2)C2=C(CCCC2=O)N1 (stereo unspecified),4.99% (active)
21,O=C(Nc1ccccc1)c1ccc2nc(Br)sc2c1,-4.09% (inactive)
22,CCC(CC)C(=O)Nc1cccc(C(=O)Nc2ccccc2C(=O)NC(C)C)c1,0.373% (inactive)
23,COc1ccccc1Cc1nc(-c2ccc(OC)c(OC)c2)no1,1.66% (inactive)

row,Compound,activation
1,CC1CCN(C(=O)C2CCCN2c2nnc(N3CCCC3=O)s2)CC1 (stereo unspecified),0.834% (inactive)
2,CC(C)Cn1c(=O)c2c(nc3n2CCCN3c2ccc(Br)cc2)n(C)c1=O,-0.288% (inactive)
3,Cn1cnnc1Sc1nc2c(c(=O)n(C)c(=O)n2C)n1Cc1ccc(F)cc1,-1.79% (inactive)
4,Cc1nnc(SCC(=O)NCc2ccccc2)s1,6.39% (active)
5,CCN(CC)c1ccc(CN2C[C@@H](NCc3ccc4ccccc4c3)C[C@H]2C(=O)NC)cc1,0.619% (inactive)
6,O=C1Cc2cc(S(=O)(=O)Nc3ccc(C(F)(F)F)cc3)cc3c2N1CCC3,-0.781% (inactive)
7,COc1cccc(N2C(=O)NC(=O)/C(=C/c3ccc(OC)c(O)c3)C2=O)c1,4.48% (inactive)
8,COc1cccc(NC(=O)CCCOc2ccc(C)cc2)c1,0.676% (inactive)
9,COc1ccc(-c2nnc(SCC(=O)Nc3ccc(Br)cc3)nc2-c2ccc(OC)cc2)cc1,1.77% (inactive)
10,Cc1nn(-c2ccccc2)c(C)c1/C=N/n1c(=S)[nH]nc(C)c1=O,-0.643% (inactive)
11,COc1ccc(NS(=O)(=O)c2ccc(Cl)cc2)cc1,2.48% (inactive)
12,CC(C)N(C(=O)CN(C)S(=O)(=O)c1cc(Cl)ccc1Cl)C(C)C,-0.725% (inactive)
13,O=C(/C=C/Nc1ccccc1NS(=O)(=O)c1ccc([N+](=O)[O-])cc1)c1ccco1,6.93% (active)
14,O=S(=O)(NCC(c1cccnc1)N1CCN(c2ccccc2)CC1)c1ccc(F)cc1 (stereo unspecified),-1.39% (inactive)
15,Cc1c2cnn(CC(=O)NCC(C)c3ccccc3)c(=O)c2c(C)n1Cc1ccccc1 (stereo unspecified),-0.872% (inactive)
16,O=C(CN(c1cccc([N+](=O)[O-])c1)S(=O)(=O)c1ccccc1)N1CCOCC1,0.197% (inactive)
17,CCC[C@@H]1NC(=O)[C@@H]2C[C@H](NCc3nc(-c4ccc(F)cc4)cs3)CN2C1=O,5.66% (active)
18,CC(C)CC(=O)N1CCc2ccccc2C1,-1.1% (inactive)
19,COC(=O)NCCOc1ccc(C(C)(C)C)cc1,0.726% (inactive)
20,Cc1ccc([N+](=O)[O-])cc1S(=O)(=O)Nc1cccc(N(C)C)c1,0.193% (inactive)
21,CC(C)CNC(=O)c1ccccc1NC(=O)c1ccc([N+](=O)[O-])cc1,1.87% (inactive)
22,CCOc1c(Cl)cc(CNCc2ccccc2)cc1OC,5.18% (active)
23,CC(C(=O)NCc1ccc(F)cc1)n1c2ccccc2c2cn[nH]c(=O)c21 (stereo unspecified),0.149% (inactive)

row,Compound,activation
1,Cc1ccc(OCCN2CCNCC2)cc1C,-1.28% (inactive)
2,O=C(Cc1coc2ccc3ccccc3c12)NCc1cccnc1,1.97% (inactive)
3,COc1ccc(C(=O)CCNC(C(=O)O)C(C)O)cc1 (stereo unspecified),-0.172% (inactive)
4,Cc1ccc(C(=O)Nc2ccc(O)c(-c3nc4ccccc4o3)c2)cc1,1.96% (inactive)
5,O=C(NNS(=O)(=O)c1ccc([N+](=O)[O-])cc1)Nc1cccc(C(F)(F)F)c1,0.535% (inactive)
6,CCOC(=O)c1ccc(CNC(=O)c2cc(CCc3ccccc3)no2)o1,0.0388% (inactive)
7,O=C(Nc1ccccc1[N+](=O)[O-])c1ccc2ccccc2n1,0.441% (inactive)
8,Fc1cccc(C2=NC3(CCCC3)NC2=S)c1,1.94% (inactive)
9,COc1ccc(CCN(C(C)=O)C2CC(=O)N(c3ccc(Cl)cc3)C2=O)cc1 (stereo unspecified),2.31% (inactive)
10,Cc1cc(S(=O)(=O)n2cc(-c3cccc(F)c3)c(N)n2)ccc1F,0.532% (inactive)
11,COC(=O)Cc1ccc(NC(=S)N2CCC(C(N)=O)CC2)cc1,-0.283% (inactive)
12,CCc1cc2cc(OC)ccc2nc1SCC(=O)Nc1nccs1,0.182% (inactive)
13,Cc1ccc(S(=O)(=O)c2nnn3c2nc(NCc2ccco2)c2ccccc23)cc1,-0.413% (inactive)
14,COc1ccc(NC(=O)C23CCC(C)(C(=O)C2)C3(C)C)c(OC)c1 (stereo unspecified),0.482% (inactive)
15,COc1cccc(/C=C2/C(=O)NC(=O)N(c3ccccc3F)C2=O)c1,4.98% (active)
16,CN(C)CC(C)(O)c1ccc2c(c1)CN(C(=O)c1cc(-c3ccsc3)n[nH]1)CCO2 (stereo unspecified),-0.659% (inactive)
17,CCOC(=O)c1c(NC(=O)CSc2nnc(CNC(=O)Cc3ccc(OC)cc3)n2-c2ccc(F)cc2)sc2c1CCCC2,-0.665% (inactive)
18,Cc1c(C)n2c(SCC(=O)Nc3ccc4c(c3)OCO4)nnc2[nH]c1=O,1.02% (inactive)
19,CCCCNC(=O)C1CCC(=O)N1Cc1ccc(F)cc1 (stereo unspecified),1.65% (inactive)
20,COc1cccc(-c2ocnc2C(=O)Nc2ccc3nc(-c4cccnc4)oc3c2)c1,7.47% (active)
21,CCN(CC)C(=O)Cn1ncc2c3ccccc3n(Cc3ccccc3)c2c1=O,-0.284% (inactive)
22,CC(C)CC(C(=O)Nc1cccc([N+](=O)[O-])c1)N1C(=O)c2ccccc2C1=O (stereo unspecified),15.7% (active)
